# A selection: hits, their analogues and other compounds. The true share with any hit is near 2.5%.
# mut p53 SMM = binders of human mutant p53, primary screen, biochemical, small molecule microarray, anti-GST fluorescence; mutant tumor protein p53 (GST-tagged), Homo sapiens; small molecule microarray binding; calls only; 17,000 tested, 0.4% active; AID 624136, 2012;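 active = compounds whose four printed spots each glow above background more than chance allows, each with a p-value under 7%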
# NFkB binder = binders of NF-kB p50 subunit, primary screen, biochemical, small molecule microarray, anti-His fluorescence; anti-His fluorescence binding; 17,000 tested, 1.3% active; calls only; Nuclear factor NF-kappa-B p105 subunit (Homo sapiens), P19838;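 active = spot fluorescence over background significantly raised, with a chance value under 7% in all four replicate spots of the compound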;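 note: probe protein is his-tagged human p50 processed subunit at 1 µg/ml; raw spot fluorescence signals with no normalization applied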
# c-Myc SMM = binders of human c-Myc, primary screen, biochemical, small molecule microarray, anti-His fluorescence | Myc proto-oncogene protein (Homo sapiens), P01106 | His-c-Myc binding | calls only | 17,000 tested, 1.5% active | AID 624141, 2012;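 active = spot fluorescence over background with P-value below 7% in all four replicate spots, showing protein binding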;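 note: score is binary with 100 for all four spots passing and 0 otherwise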
# STAT3 SMM = STAT3 binders, primary screen, biochemical, small molecule microarray, single point, set 2; Signal transducer and activator of transcription 3 (Homo sapiens), P40763; His-STAT3 binding, anti-His fluorescence; calls only; 17,000 tested, 0.2% active; AID 624138, 2012;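 active = compounds whose four printed spots each show fluorescence over background unusually high for their array block, chance value under 7%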
# Active calls of the source: *; i = inactive; + = active, no number.
SMILES,mut p53 SMM,NFkB binder,c-Myc SMM,STAT3 SMM
C[C@@H]1CN([C@H](C)CO)C(=O)c2cc(NC(=O)CCC(F)(F)F)ccc2O[C@@H](C)CCCCO[C@H]1CN(C)C(=O)CCC(F)(F)F,i,+,+,i
C=C(C(=O)O)[C@H]1C=C2[C@@H](C)[C@@H](O)[C@H](O)C[C@]2(C)CC1,i,i,i,i
O=C1O[C@H](c2ccccc2)[C@H](c2ccccc2)N2[C@H]1[C@@H](C(=O)N1CCN(c3ncccn3)CC1)[C@]1(C(=O)Nc3ccc(C#CCCO)cc31)[C@H]2c1ccc(O)cc1,i,i,i,i
O=C(Cn1nnc2sc3c(c2c1=O)CCCC3)NCc1ccco1,i,i,+,i
CC(C)NC(=O)N(C)C[C@H]1OCCCC[C@H](C)Oc2ccc(NC(=O)Nc3ccc(C(F)(F)F)cc3)cc2C(=O)N([C@H](C)CO)C[C@H]1C,i,+,i,i
C[C@@H]1CCCCO[C@H](CN(C)C(=O)Nc2cccc3ccccc23)[C@@H](C)CN([C@@H](C)CO)C(=O)c2cc(NC(=O)c3ccncc3)ccc2O1,i,+,+,i
C[C@@H]1CCCCO[C@H](CN(C)C(=O)CCC(F)(F)F)[C@@H](C)CN([C@H](C)CO)C(=O)c2cc(NS(=O)(=O)c3cccs3)ccc2O1,i,i,i,i
COc1cc2c(cc1OC)CN(C(=O)[C@@H]1[C@H]3C(=O)O[C@H](c4ccccc4)[C@H](c4ccccc4)N3[C@H](c3ccc(OCCO)cc3)[C@@]13C(=O)Nc1ccccc13)CC2,i,i,i,i
COc1ccc(C#Cc2ccc3c(c2)[C@]2(C(=O)N3)[C@H](C(=O)NC[C@H](O)c3ccccc3)[C@H]3C(=O)O[C@H](c4ccccc4)[C@H](c4ccccc4)N3[C@@H]2c2ccc(OCCO)cc2)cc1,i,i,i,i
COc1ccc(S(=O)(=O)NCCc2c[nH]c3ccccc23)c2ccccc12,i,i,i,i
O=C(COc1nc(-c2cccs2)cc(C(F)(F)F)n1)Nc1ccc(Cl)cc1Cl,i,i,i,i
COC(=O)[C@H]1CC[C@H](OC(C)=O)[C@]2(C)CC[C@@H](C(C)C)[C@@H](OC(=O)/C=C/c3ccccc3)C12 (some centres undefined),i,+,+,i
COc1ccc(C#Cc2ccc3c(c2)[C@]2(C(=O)N3)[C@H](C(=O)Nc3nc4ccccc4s3)[C@H]3C(=O)O[C@H](c4ccccc4)[C@H](c4ccccc4)N3[C@@H]2c2ccc(OCCO)cc2)cc1,i,i,i,i
CC(C)NC(=O)Nc1ccc2c(c1)C(=O)N([C@H](C)CO)C[C@H](C)[C@H](CN(C)S(=O)(=O)c1ccccc1)OCCCC[C@@H](C)O2,i,i,i,i
[N-]=[N+]=NCc1ccccc1C[C@@]1(C(=O)N2CCCCC2)N=C(c2ccc(OCCCO)cc2)O[C@@H]1c1ccccc1,i,i,i,+
CCn1c2ccccc2n2c(SC(C)C(=O)O)nnc12 (centres undefined),i,i,i,i
CC#CCOC(=O)C1=CCCN(C)C1,i,+,+,+
COc1ccc(CCNC(=S)Nc2ccncc2)cc1OC,i,i,i,i
NC(=O)[C@@H]1[C@H]2C(=O)O[C@H](c3ccccc3)[C@H](c3ccccc3)N2[C@H](c2ccc(OCCO)cc2)[C@@]12C(=O)Nc1ccc(C#CC3(O)CCCCCC3)cc12,i,i,i,i
COc1ccc(NC(=O)CN2CCOCC2)c([N+](=O)[O-])c1,i,i,i,i
Cc1nn(C(=O)Cn2nc([N+](=O)[O-])cc2C)c(C)c1Cl,i,i,+,i
C[C@H](CO)N1C[C@H](C)[C@H](CN(C)S(=O)(=O)c2ccccc2)OCCCC[C@H](C)Oc2ccc(N(C)C)cc2C1=O,+,+,i,i
C[C@@H]1CCCCO[C@@H](CN(C)CC2CCCCC2)[C@H](C)CN([C@H](C)CO)C(=O)c2cc(NS(C)(=O)=O)ccc2O1,i,+,i,i
C[C@@H]1CCCCO[C@@H](CN(C)C(=O)Nc2ccccc2)[C@H](C)CN([C@@H](C)CO)C(=O)c2cc(NC(=O)C3CCCCC3)ccc2O1,+,+,+,i
COc1cc(S(=O)(=O)NC2CC(C)(C)NC(C)(C)C2)c(OC)cc1Br,i,i,i,i
SMILES,mut p53 SMM,NFkB binder,c-Myc SMM,STAT3 SMM
O=C(CCc1ccc(O)cc1)CC(O)CCc1ccc(O)c(O)c1 (centres undefined),i,i,i,i
CC(=O)Nc1cccc(NC(=O)c2cc(-c3ccccn3)nc3ccc(Cl)cc23)c1,i,i,i,i
Cc1cccc(NC(=O)CSc2n[nH]c(-c3ccccc3)n2)c1,i,i,i,i
Cc1sc(NC(=O)COc2ccccc2)c(C(N)=O)c1-c1ccccc1,i,i,i,i
O=C(Nc1ccccc1)N[C@H](Cc1ccccc1)Cn1cc(CN2C(=O)COC[C@H]2c2ccccc2)nn1,+,i,i,i
COc1ccccc1CN1C(=O)c2ccccc2[C@@H](C(=O)NCc2ccccc2)[C@@H]1c1ccc(CO)cc1,i,i,i,i
CNC[C@@H]1Oc2ncc(C#Cc3ccccc3)cc2C(=O)N([C@H](C)CO)C[C@@H]1C,i,+,+,i
CCOC(=O)c1cnc2c(C)c(C)ccc2c1NCCN(C)C,+,i,i,i
O=C(O)CCNC(=O)c1cncc(Br)c1,i,i,+,i
C=CCn1c(SCC(=O)O)nnc1-c1cccc(C)c1,i,i,+,i
COC(=O)c1c(C)oc2ccc(N(C(=O)c3ccccc3)S(=O)(=O)c3cccs3)cc12,i,i,i,i
COc1ccc(S(=O)(=O)N(C)C[C@@H]2Oc3ccc(NC(=O)Nc4ccc(C(F)(F)F)cc4)cc3CC(=O)N([C@@H](C)CO)C[C@H]2C)cc1,i,i,i,i
C[C@H](CO)N1C[C@H](C)[C@@H](CN(C)C(=O)CCC(F)(F)F)OCCCC[C@H](C)Oc2ccc(NC(=O)CCC(F)(F)F)cc2C1=O,i,i,i,i
C[C@@H]1CCCCO[C@H](CN(C)CC2CCCCC2)[C@H](C)CN([C@@H](C)CO)C(=O)c2cc(NC(=O)NC3CCCCC3)ccc2O1,i,+,i,i
COc1ccccc1CN1CC(C(=O)O)CC1=O (centres undefined),i,i,+,i
